Among all 370,000 compounds or so, about 3,300 (0.89%) were called active. Many of the other results were omitted from the sample, so actives are more common in it than they were. Unmarked numbers belong to inactive results.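 The calls were made as follows: active = activation above the mean of all tested compounds plus 3 SD, computed per campaign excluding outliers beyond control limits (cut at about 13% in these data); inactive = the rest.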
What follows are molecules tested against Kallikrein-7 (Homo sapiens) (UniProt P49862) (assay: activation of human kallikrein-7 proenzyme – biochemical, fluorescence intensity, primary screen (AID 652039)). Conditions: purified proKLK7, EDANS-DABCYL substrate fluorescence; at 7 µM; stronger effect = higher value; 100% is mature enzyme control, 0% vehicle.
Chain of Kallikrein-7 (Homo sapiens) (P49862 whole entry, looked up): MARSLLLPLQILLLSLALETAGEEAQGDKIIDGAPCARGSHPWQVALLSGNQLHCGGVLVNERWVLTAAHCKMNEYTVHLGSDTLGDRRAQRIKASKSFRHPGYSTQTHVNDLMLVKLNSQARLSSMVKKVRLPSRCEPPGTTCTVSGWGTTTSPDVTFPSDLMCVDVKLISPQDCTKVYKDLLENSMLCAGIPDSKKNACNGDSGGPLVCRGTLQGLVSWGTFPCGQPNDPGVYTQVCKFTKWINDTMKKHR

In order of falling activation:
1. CN(C)CCNC(=O)c1ccc(Cl)c2cc3ccccc3nc12  6.31%
2. c1csc(-c2nnc(SCc3nc4ccccc4[nH]3)o2)c1  1.12%
3. Cc1ccc(Cn2cc(CN3[C@@H](CC(C)C)COc4ccc(Cl)cc4S3(=O)=O)nn2)cc1  0.91%
4. O=C(CSc1nc2c(c(=O)[nH]1)CCCC2)N1CCCCC1  0.8%
5. COc1cccc(-c2coc3cc4oc(=O)c(CC(=O)O)c(C)c4cc23)c1  0.62%
6. CCCCCN1CCCCC(NC(=O)C(C)CCC)C1=O (centres undefined)  0.5%
7. Cc1cc(C(=O)OCC(=O)NCc2ccco2)c(C)n1-c1ccccc1  0.45%
8. Cc1cccc(NC(=O)C[C@H]2CC[C@H]3[C@@H](COc4ccc(NC(=O)Nc5ccccc5)cc4C(=O)N3C)O2)c1  0.42%
9. Cc1ccc(OCC(=O)Nc2ccc3oc(=O)ccc3c2)cc1C  0.37%
10. COc1ccnc(NC(=S)N2CCN(c3ncc(C(F)(F)F)cc3Cl)CC2)c1  0.32%
11. CCCCN1CCN(C(=O)c2ccc3c(c2)NC(=O)C(C)(C)O3)CC1  0.18%
12. COc1cccc(N2CCN(CC(=O)N(C)Cc3ccc(F)cc3)CC2)c1  0.13%
13. COc1ccc(C)cc1N(C)C(=O)c1coc(=O)c2ccccc12  0.1%
14. COc1cccc(CNC(=O)CNS(=O)(=O)c2ccc3nc(C)sc3c2)c1OC  0.09%
15. O=C(NCc1ccco1)c1cnn2c(C(F)(F)F)cc(-c3ccco3)nc12  0.06%
16. COC(=O)[C@]12C[C@H](CC(=O)N3CCN(C(=O)C4CC4)CC3)C(=O)N(Cc3ccc4c(c3)OCO4)C1=C[C@H](C(C)(C)C)O[C@@H]2C  0.05%
17. C=CCN1C(=O)[C@@H](CC(=O)NCCCOCCCC)[C@]2(C(=O)OCC)CCCCC/C=C/12  0.01%
18. O=C(CSc1nc2sc3c(c2c(=O)n1-c1ccccc1)CCCC3)NN=Cc1ccc(OCc2ccccc2)cc1  -0.01%
19. CCCc1nnc(NC(=O)CCC(=O)N2CCN(S(=O)(=O)c3ccc(OC)cc3)CC2)s1  -0.03%
20. O=C(CNS(=O)(=O)c1ccccc1F)N1CCN(c2ccccn2)CC1  -0.03%
21. CCCCNC(=O)C[C@H]1C[C@@]2(C(=O)OC)C(=C[C@H](COCc3ccccc3)O[C@@H]2C)N(Cc2ccc(Cl)cc2Cl)C1=O  -0.06%
22. COC(=O)C1CN(CCc2ccccc2)CCS(=O)(=O)N1Cc1cccc(Cl)c1 (centres undefined)  -0.14%
23. O=C(CSc1nc2ccccc2n1Cc1ccccc1)NNC(=S)Nc1ccccc1  -0.17%
24. COC(=O)C1CN(CCc2ccccc2)CCS(=O)(=O)N1Cc1ccc(F)cc1 (centres undefined)  -0.24%
25. COC(=O)[C@]12C[C@H](CC(=O)NCC34CC5CC(CC(C5)C3)C4)C(=O)N(Cc3ccc(Cl)cc3Cl)C1=C[C@H](COCc1ccccc1)O[C@@H]2C  -0.26%
26. C=CCN(C)CC#Cc1ccccc1  -0.36%
27. CCCN1CCN(C(=O)Cn2ncc3ccccc32)CC1  -0.42%
28. COc1cc(C)ccc1OCC(=O)OCC(=O)c1ccc[nH]1  -0.43%
29. O=C(Oc1ccccc1)Oc1ccc2c(c1)oc(=O)c1ccccc12  -0.49%
30. CCn1c2ccccc2c2cc(NC(=O)CSc3nnc(-c4ccccc4)n3-c3ccc(C)cc3)ccc21  -0.54%
31. CCc1nn(CC(=O)N2CCN(CC)CC2)c(=O)c2cccn12  -0.55%
32. CN(C)C(=O)c1cc(Br)ccc1Cl  -0.57%
33. O=C(O)c1cnn2c(C(F)(F)F)cc(-c3ccccc3)nc12  -0.59%
34. O=C(NNC(=O)c1cc(-c2ccccc2Cl)nc2ccccc12)c1csc(N2CCOCC2)n1  -0.59%
35. O=C(NCCCN1CCOCC1)c1cnn2c(-c3ccccc3)cc(-c3ccccc3)nc12  -3.01%
36. CCOc1ccccc1-c1cc(C(=O)N/N=C(\C)c2cccnc2)c2ccccc2n1  -4.03%
37. Cn1nc(-c2ccc(Cl)cc2)c2cc(C(=O)NCc3ccco3)sc21  -17.3%

In the case of `CC(=O)Nc1cc2ccc(OC(C)=O)cc2oc1=O`, the activation is reported as 383% (active).
With `CCc1ccc(-c2cc(C(=O)NCc3ccco3)c3ccccc3n2)s1` the activation was 41.4% (active).
For `CCN1CCN(C(=O)Cn2nc(C)n3c(cc4c(OC)cccc43)c2=O)CC1`, the activation was 21% (active).
For `COC(=O)c1cnn2c(C(F)(F)F)cc(-c3ccco3)nc12`, the activation was 23.1% (active).
In the case of `CN(C)C(=O)c1coc2nc3ccccc3nc12`, the activation is reported as 39.4% (active).
For `O=C(NCCN1CCOCC1)c1cc(-c2cccs2)nc2ccccc12`, the activation was 18.3% (active).
`CCCCN(C)CCCNC(=O)c1cc(-c2cccs2)nc2ccccc12` was tested, and the activation was 47.9% (active).
